Values joined by “and” are separate entries in the source; they are usually repeats but may differ in a detail not shown here. Equal values may be shown once. The campaign covered roughly 1,300 compounds. About 420 (32%) were called active. Inconclusive results (about 32%) are left out. The list shows a part of the results. Values without a mark were called inactive. The call rests on the fitted dose curve; in most records, active means well fitted inhibition curve with a large enough effect; inconclusive means small, poorly fitted or top-dose-only effect; inactive means no such curve, though single readings can be large or run the other way.

The results in this text go back to PubChem BioAssay AID720541 (National Center for Advancing Translational Sciences (NCATS), 2013).
On the % scale 0 is the no-effect control and ±100 the full control effect; potency means the concentration at half of the fitted maximal effect.

The test addresses C-terminal-binding protein 1 (Homo sapiens) (UniProt Q13363). The test can be described thus: qHTS for Inhibitors of the Phosphatase Activity of Eya2: Carboxyl-terminal binding protein (CtBP) Counterscreen for Cherry-picked Compounds. Further: nearly all actives have a fitted effect of over 65% in size. The note with it: purified protein-protein binding, AlphaScreen, 3 h; series mostly up to 46.1 µM; activity change, negative = inhibition: at the top concentration. In outline:
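AlphaScreen using 25 nM GST-E1A with 25 nM CtBP-6xHIS; compounds at 2.5 nM–46 uM final, 2 h at room temperature, then donor/acceptor beads (20 ug/mL) for 1 h in the dark. Signal normalized to E1A peptide inhibitor (maximum inhibition) and DMSO.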
For `Cc1ccc(OCC(=O)Nc2cc(NC(=O)COc3ccc(C)c(C)c3)cc(C(=O)O)c2)cc1C`, the “activity change, negative = inhibition” value is -20.5%. `COc1ccc(/C=C/C(=O)Nc2ccc3nc4n(c(=O)c3c2)CCCC4)cc1`: the “activity change, negative = inhibition” value was -17.7%.

Regarding `Clc1cccc(-c2ccc(CNCc3ccccn3)o2)c1`, the Potency is 16.9 µM (active).

Consider `CN(C)c1ccc(/C=C2\C=Cc3ccccc32)c(Cl)c1`, for which the Potency was 8.49 µM (active). As for `COc1ccccc1/C=C/C(=O)Oc1cccc2cccnc12`, the Potency is 3.38 µM (active).

On to `O=C(CSc1nc2ccccc2n1CCc1ccccc1)c1ccc(O)c(O)c1`, for which the “activity change, negative = inhibition” value is -27.5%.

With `CN(C)c1ccc(NC(=O)CC(NCc2ccccn2)C(=O)O)cc1` (configuration not stated), the Potency was 1.07 µM (active). `COc1ccc(C(=O)CC(=O)Nc2ccc([N+](=O)[O-])cc2)cc1`: the “activity change, negative = inhibition” value was -3.78%. In the case of `NC(=O)c1nc(C(=O)N2CCCCC2)c2ccccc2n1`, the “activity change, negative = inhibition” value was 4.22%. As for `CCc1nc2ccc(C(=O)NCCOc3ccc(OC)cc3)cn2c1N(CCC(C)C)CCN(C)C`, the “activity change, negative = inhibition” value was -15%. With `COc1ccc(-n2nc(C)cc2Nc2ccccc2C(=O)O)cc1`, the Potency is 7.57 µM (active). As to `CC(=O)c1ccc(NS(=O)(=O)c2cccc(C(=O)Nc3ccccc3C(=O)O)c2)cc1`, the Potency is 15.1 µM (active). Consider `CCOC(=O)NNc1nncc2ccccc12`, for which the “activity change, negative = inhibition” value is 10.1%.

On to `C[C@@]12CCC=C[C@H]1[C@H](c1ccc3ccccc3c1/C=C/c1ccccc1)N(Cc1ccccc1)C2=O`, for which the “activity change, negative = inhibition” value was -18.8%.

Regarding `CC(=O)Oc1cccc2c1C(=O)c1c(OC(C)=O)cc(C(=O)O)cc1C2=O`, the Potency was 12 µM (active). As for `CCN(CC)CCNC(=O)c1ccc(N)cc1`, the “activity change, negative = inhibition” value was 3.53%.

Regarding `NC(=O)c1ccc(NC(=O)COC(=O)/C=C/c2ccc(Br)o2)cc1`, the “activity change, negative = inhibition” value was 3.02%. With `Cc1cnc(C(=O)Nc2ccccc2-c2ccc(C)o2)cn1`, the “activity change, negative = inhibition” value was -9.79%. `CC1C=CCC2C(=O)N(c3ccc(OC(=O)c4cccs4)cc3)C(=O)C12` (configuration not stated): the “activity change, negative = inhibition” value was -14.7%. For the molecule `c1ccc(-c2ccc(C3=Nn4c(nnc4-c4cc(-c5ccccc5)n[nH]4)SC3)cc2)cc1`, the “activity change, negative = inhibition” value is -3.15%. With `COc1ccc(C(=O)C2CCCN(C(=O)c3cccc(N(C)C)c3)C2)cc1OC` (configuration not stated), the “activity change, negative = inhibition” value was -16.2%. In the case of `O=C(CSc1nnc2c(Cl)cc(Cl)cn12)NC1CCS(=O)(=O)C1` (configuration not stated), the “activity change, negative = inhibition” value was 4.22%. With `CCOc1ccc2c(c1)C(c1ccc(C)cc1)=NNC(c1ccc(OC)cc1)=N2`, the “activity change, negative = inhibition” value was -25.4%. The same measure, in the same setting: for `CCOC(=O)c1ccc(NC(=S)N2CCN(CCN=CC3=C(O)CC(c4ccccc4)CC3=O)CC2)cc1` (configuration not stated) the value was 45.5%; for `Cc1oc(-c2ccc(-c3ccccc3)cc2)nc1CN(C)C1CCOC1` (configuration not stated), -27.8%; for `Nc1n[nH]c2cc(=O)n(-c3ccc(Cl)cc3)nc12`, -21.1%. On to `COc1ccccc1N1CCN(C(=O)c2ccc(-c3nc4ccccc4s3)o2)CC1`, for which the “activity change, negative = inhibition” value is -28.7%. In the case of `CC1(C)CC2CC(C)(CN2/C=N/c2sc3c(c2C#N)CC(C)(C)NC3(C)C)C1` (configuration not stated), the “activity change, negative = inhibition” value was -18.7%.

For the molecule `CC(=O)Nc1ccc(NC(=O)COc2ncnc3ccccc23)cc1`, the “activity change, negative = inhibition” value was 23%. Take `Cc1ccc(-c2nnc(Nc3ccc4c(c3)OCO4)c3ccccc23)cc1S(N)(=O)=O`: the “activity change, negative = inhibition” value was -34.7%. Still for that read-out and setting: for `CN(C)c1ccc2nc3ccc(=[N+](C)C)cc-3sc2c1` the value was 128%. Take `COc1cc(/C=C2/C=Cc3ccccc32)ccc1N(C)C`: the Potency was 8.49 µM (active). For the molecule `COc1cc2c(cc1OC)-c1cc(Nc3ccccc3)nc(=O)n1CC2`, the Potency was 6.75 µM (active). As for `Cc1cc(=O)n2nc(N3CCCC(C(=O)Nc4ccc(C)c(C)c4)C3)sc2n1` (configuration not stated), the “activity change, negative = inhibition” value was -39.8%. Consider `Nc1ccc2c(c1Cl)C(=O)c1ccc(N)c(Cl)c1C2=O`, for which the Potency is 6.01 µM (active). Turning to `CCOc1ccc(Br)cc1S(=O)(=O)NC1CC(C)(C)NC(C)(C)C1`, the “activity change, negative = inhibition” value was 4.5%. For `CCN(CC)c1ccc(NC(=S)NC(=O)c2cccs2)cc1`, the Potency is 10.7 µM (active). On to `O=c1oc(-c2ccco2)nc2ccccc12`, for which the Potency was 13.5 µM (active). On to `c1ccc2cc(CSCc3nc4ccccc4[nH]3)ccc2c1`, for which the “activity change, negative = inhibition” value was -16.5%. `COc1cc(N(C)C)c(OC)cc1/C=C1\C=Cc2ccccc21`: the Potency was 5.36 µM (active). Consider `O=C(Nc1ncc(Cc2ccccc2Cl)s1)c1ccc(-c2cccc([N+](=O)[O-])c2)o1`, for which the “activity change, negative = inhibition” value is -12.9%.

For `COc1cccc(OC)c1C(=O)OCC(=O)NCC1CCCCC1`, the “activity change, negative = inhibition” value is 4.69%. With `O=C(NN1C(=O)/C(=C\c2ccc(O)c([N+](=O)[O-])c2)SC1=S)c1ccccc1Cl`, the Potency is 12 µM (active). For the molecule `CC(C)C(=O)NC(c1ccc(Cl)cc1Cl)c1ccc2cccnc2c1O` (configuration not stated), the Potency was 5.36 µM (active). For the molecule `CCOC(=O)c1ccc(NC(=O)c2nc[nH]c2C(=O)N[C@@H](Cc2ccccc2)C(=O)OC(C)(C)C)cc1`, the “activity change, negative = inhibition” value was -2.08%.

Regarding `CNc1c(Br)cc(C(O)C2=CCc3ccccc32)cc1Br` (configuration not stated), the “activity change, negative = inhibition” value was -6.01%. Consider `O=C(CCS(=O)(=O)c1ccc(F)cc1)Nc1nc(-c2ccccn2)cs1`, for which the Potency is 8.49 µM (active). As for `Cc1cc(C)c(NC(=O)CSc2ccc(-c3ccccn3)nn2)c(C)c1`, the Potency was 3.38 µM (active).

Regarding `O=C(Nc1nc(-c2ccc(S(=O)(=O)N3CCOCC3)cc2)cs1)c1ccccc1`, the Potency was 6.75 µM (active) and 7.57 µM (active). For the molecule `CN1C=C/C(=C\c2cc[n+](C)c3ccccc23)c2ccccc21`, the Potency was 15.1 µM (active). Same read-out and setting: under `S=c1[nH]nc(-c2ccccn2)n1/N=C/c1ccc(Br)s1` stands 12 µM (active); under `COc1ccc(CCn2c(=N)c(C(=O)NCc3ccco3)cc3c(=O)n4ccccc4nc32)cc1OC`, 9.53 µM (active). As for `CCN(Cc1cccc(S(=O)(=O)O)c1)c1ccc(C(=C2C=CC(=[N+](CC)Cc3cccc(S(=O)(=O)O)c3)C=C2)c2ccccc2S(=O)(=O)[O-])cc1`, the Potency was 12 µM (active). With `CC1CCC(=NNc2ccc(C(F)(F)F)cc2[N+](=O)[O-])CC1` (configuration not stated), the Potency was 8.49 µM (active). Take `CC1=C(C(=O)N2CCOCC2)CC(CC(=O)NC(c2ccccc2)c2ccccc2)C(=O)N1Cc1ccc(C(C)(C)C)cc1` (configuration not stated): the “activity change, negative = inhibition” value is -5.98%.

On to `CCC(C)Nc1nc(-c2ccccn2)nc2ccccc12` (configuration not stated), for which the Potency was 9.53 µM (active).

With `CCC(C)N(C(=O)CSc1nc(-c2cccs2)nc2ccccc12)C1CCS(=O)(=O)C1` (configuration not stated), the “activity change, negative = inhibition” value is -28.4%. As to `O=C(C1CCN(c2nnc(-n3cccc3)s2)CC1)N1CCOCC1`, the “activity change, negative = inhibition” value is 3.78%.

With `Cc1cc(C)n2nc(SCCOc3ccccc3F)nc2n1`, the Potency is 12 µM (active). With `Fc1ccc(-c2ccc(CNCc3ccccn3)o2)cc1`, the Potency is 15.1 µM (active).

For the molecule `Cc1nnc(NC(=O)CSc2ccc3nnc(-c4ccccn4)n3n2)s1`, the “activity change, negative = inhibition” value was -31%. `C#Cc1cccc(NC(=O)CSc2nnc(-c3ccc(C(F)(F)F)cn3)o2)c1`: the Potency is 15.1 µM (active).
